From PubChem BioAssay (NCATS)
Inconclusive results are not listed. A call without a number means that no potency is given here. A number with no mark means an inactive call. Active and inactive are the calls of the source. Calls follow the shape of the dose curve; as a rule, active = well fitted curve in the direction sought with a large enough effect; inconclusive = small, poorly fitted or top-dose-only effect, or another doubt; inactive = no such curve, though single readings can be large; an effect the other way counts as inactive or inconclusive.

Tests used:
[1] = target: Rap guanine nucleotide exchange factor 3 (Homo sapiens) (UniProt O95398); experiment: Confirmatory qHTS for antagonist of cAMP-regulated guanine nucleotide exchange factor 3 (EPAC1) (AID 1645880); also: nearly all actives have a fitted effect of over 55% in size; also: potency is read from the fitted curve at half-maximal effect
Procedure, shortened: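 Released BODIPY-GDP fluoresces less than Rap1-bound BODIPY-GDP; the signal is followed at 480/540 nm at 5-min intervals over 30 min, after 5 min at room temperature. Reactions contain 100 nM EPAC1, 250 nM RAP1B-BODIPY-GDP and 50 uM GDP; results are normalized to ATA and DMSO.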

[2] = target: Rap guanine nucleotide exchange factor 3 (Homo sapiens) (UniProt O95398); experiment: Confirmatory qHTS for agonist of cAMP-regulated guanine nucleotide exchange factor 3 (EPAC1) (AID 1645881); also: nearly all actives have a fitted effect of over 75% in size; also: potency is read from the fitted curve at half-maximal effect;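 as to activation: EPAC1 catalysed release of BODIPY-GDP from Rap1B seen as fluorescence loss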
[3] = target: Rap guanine nucleotide exchange factor 4 (Homo sapiens) (UniProt Q8WZA2); experiment: Confirmatory qHTS for agonist of cAMP-regulated guanine nucleotide exchange factor 4 (EPAC2) (AID 1645884);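 also: nucleotide exchange releases bodipy-GDP from Rap1 and this lowers its fluorescence; nearly all actives have a fitted effect of over 65% in size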; also: potency is read from the fitted curve at half-maximal effect
[4] = target: Rap guanine nucleotide exchange factor 4 (Homo sapiens) (UniProt Q8WZA2); experiment: Confirmatory qHTS for antagonist of cAMP-regulated guanine nucleotide exchange factor 4 (EPAC2) (AID 1645885); also: nearly all actives have a fitted effect of over 25% in size
[5] = target: Rap guanine nucleotide exchange factor 3 (Homo sapiens) (UniProt O95398); experiment: Counterscreen qHTS for antagonist of cAMP-regulated guanine nucleotide exchange factor 3 (EPAC1) (AID 1645888)
Procedure, shortened: (§1)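 Rap1B-BODIPY-GDP 250 nM + GDP 50 uM; cpds 7-pt, final 9.74 nM–152 uM (activator mode) or from 7.32 nM upwards (inhibitor mode); RT; FI 480/540 nm at 5 and 30 min, then ± cAMP, reread.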

[6] = target: Rap guanine nucleotide exchange factor 3 (Homo sapiens) (UniProt O95398); experiment: Counterscreen qHTS for agonist of cAMP-regulated guanine nucleotide exchange factor 3 (EPAC1) (AID 1645889); also: nearly all actives have a fitted effect of over 40% in size
Procedure, shortened: as §1

Rap guanine nucleotide exchange factor 4 (Homo sapiens), sequence (Q8WZA2 whole entry, looked up): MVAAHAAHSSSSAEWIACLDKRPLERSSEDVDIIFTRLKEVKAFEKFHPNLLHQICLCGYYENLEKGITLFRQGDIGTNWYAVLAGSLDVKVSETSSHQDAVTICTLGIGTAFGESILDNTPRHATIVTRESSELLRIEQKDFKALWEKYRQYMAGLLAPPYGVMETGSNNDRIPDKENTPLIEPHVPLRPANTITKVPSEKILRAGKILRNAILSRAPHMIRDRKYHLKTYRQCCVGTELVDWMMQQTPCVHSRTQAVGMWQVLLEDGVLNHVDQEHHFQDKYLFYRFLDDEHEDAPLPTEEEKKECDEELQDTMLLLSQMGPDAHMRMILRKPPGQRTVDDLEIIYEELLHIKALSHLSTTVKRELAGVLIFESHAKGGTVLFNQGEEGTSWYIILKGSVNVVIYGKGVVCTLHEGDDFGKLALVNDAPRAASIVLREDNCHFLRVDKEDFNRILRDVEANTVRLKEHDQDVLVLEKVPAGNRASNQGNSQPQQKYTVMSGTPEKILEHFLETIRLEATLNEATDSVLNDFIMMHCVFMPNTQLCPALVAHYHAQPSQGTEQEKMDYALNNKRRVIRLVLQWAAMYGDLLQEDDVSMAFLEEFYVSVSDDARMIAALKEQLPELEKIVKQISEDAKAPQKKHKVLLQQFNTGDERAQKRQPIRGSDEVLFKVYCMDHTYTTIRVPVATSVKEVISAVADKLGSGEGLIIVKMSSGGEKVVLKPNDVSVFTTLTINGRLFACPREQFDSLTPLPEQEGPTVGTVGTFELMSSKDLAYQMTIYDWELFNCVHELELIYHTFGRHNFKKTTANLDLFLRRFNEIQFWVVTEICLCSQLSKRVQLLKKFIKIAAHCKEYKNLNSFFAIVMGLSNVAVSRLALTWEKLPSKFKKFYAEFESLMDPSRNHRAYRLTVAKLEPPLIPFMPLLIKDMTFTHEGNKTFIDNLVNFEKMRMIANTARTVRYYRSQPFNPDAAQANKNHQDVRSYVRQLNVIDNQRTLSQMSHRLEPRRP
Rap guanine nucleotide exchange factor 3 (Homo sapiens), sequence (O95398 whole entry, looked up): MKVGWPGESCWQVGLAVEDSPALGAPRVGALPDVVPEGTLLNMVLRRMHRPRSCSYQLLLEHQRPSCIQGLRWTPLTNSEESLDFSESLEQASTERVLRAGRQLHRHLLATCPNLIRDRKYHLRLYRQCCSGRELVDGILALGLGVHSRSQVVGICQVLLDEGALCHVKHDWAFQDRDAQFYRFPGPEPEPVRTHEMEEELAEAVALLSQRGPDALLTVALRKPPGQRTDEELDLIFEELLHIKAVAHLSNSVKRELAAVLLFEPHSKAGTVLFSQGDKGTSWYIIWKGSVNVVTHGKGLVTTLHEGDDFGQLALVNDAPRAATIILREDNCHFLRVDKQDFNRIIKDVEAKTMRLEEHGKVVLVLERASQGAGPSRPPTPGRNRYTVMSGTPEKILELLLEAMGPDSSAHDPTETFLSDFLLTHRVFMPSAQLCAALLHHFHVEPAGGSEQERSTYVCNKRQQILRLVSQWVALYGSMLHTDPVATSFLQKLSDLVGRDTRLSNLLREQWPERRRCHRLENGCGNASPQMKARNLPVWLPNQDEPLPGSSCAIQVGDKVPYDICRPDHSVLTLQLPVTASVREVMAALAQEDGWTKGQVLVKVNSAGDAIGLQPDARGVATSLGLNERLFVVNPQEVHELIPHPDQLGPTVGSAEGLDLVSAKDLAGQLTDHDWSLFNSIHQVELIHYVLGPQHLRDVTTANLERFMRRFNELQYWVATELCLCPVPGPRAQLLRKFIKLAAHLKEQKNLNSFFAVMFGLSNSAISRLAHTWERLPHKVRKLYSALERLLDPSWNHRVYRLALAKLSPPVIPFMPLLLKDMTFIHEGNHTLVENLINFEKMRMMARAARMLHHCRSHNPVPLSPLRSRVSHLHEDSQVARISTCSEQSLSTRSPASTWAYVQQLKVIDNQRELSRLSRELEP

| SMILES | Potency [1] | Potency [2] | activation [3] | Potency [4] | activity change, negative = inhibition [5] | activation [6] | Potency [3] | Potency [5] | Potency [6] |
| --- | --- | --- | --- | --- | --- | --- | --- | --- | --- |
| COC(=O)c1ccc(N2C(=O)CC(N3CCOCC3)C2=O)cc1 (stereo not drawn) | inactive | inactive | 8.32% [at 17.1 µM, percent relative to cAMP agonist control] | inactive | 6.34% [at 30.8 µM] | 10.6% [at 30.8 µM] |  |  |  |
| Cc1nc(N)sc1C(=O)N1N=N1 | inactive | inactive |  | inactive |  |  | inactive | inactive | inactive |
| CCCCC(CC)Cn1c(Oc2ccccc2)nc2c1c(=O)n(C)c(=O)n2C (stereo not drawn) | inactive | inactive |  | inactive |  |  | inactive | inactive | inactive |
| CCC1CCCCN1CCCNC(=O)c1ccc(CS(=O)(=O)Cc2ccccc2F)o1 (stereo not drawn) | inactive | inactive |  | inactive |  |  | inactive | inactive | inactive |
| O=C(O)c1cc(N/N=C/c2ccncc2)ccc1Cl | inactive | inactive | 1.56% [at 17.1 µM, percent relative to cAMP agonist control] | inactive | -14% [at 30.8 µM] | 24.2% [at 30.8 µM] |  |  |  |
| CCOc1ccc(/C=C/C(=O)c2cc(Br)ccc(=O)c2O)cc1 | 33.8 µM (active) | inactive |  | inactive |  |  | inactive | inactive | inactive |
| Nc1ncnc2c1nc(Br)n2[C@@H]1O[C@@H]2COP(=O)(O)O[C@H]2[C@H]1O | 5.36 µM (active) | 7.08 µM (active) |  | inactive |  |  | 2.24 µM (active) | inactive | inactive |
| Cc1nn(CCc2nc(-c3ccco3)cs2)c2[nH]c(=O)cc(C(F)(F)F)c12 | inactive | inactive |  | inactive |  |  | inactive | inactive | inactive |
| COc1cc(/C=C2\SC(=S)N(NS(=O)(=O)c3ccccc3)C2=O)ccc1O | inactive | inactive |  | inactive |  |  | inactive | inactive | inactive |
| Cc1ccsc1C(=O)OCC(=O)NCCNC(=O)COC(=O)c1sccc1C | inactive | inactive |  | inactive |  |  | inactive | inactive | inactive |
| CCOc1ccc(NC(=O)CN(C)C(=O)c2cc3c(s2)CCC3)cc1OCC | 37.9 µM (active) | inactive |  | inactive |  |  | inactive | inactive | inactive |
| CCc1nnc(NC(=O)c2cc(-c3ccco3)nc3ccccc23)s1 | 21.3 µM (active) | inactive |  | inactive |  |  | inactive | inactive | inactive |
| CN(Cc1ccccc1F)c1nc(-c2cccs2)nc2ccccc12 | inactive | inactive | 0% [at 17.1 µM, percent relative to cAMP agonist control] | inactive | -18.6% [at 30.8 µM] | 4.35% [at 30.8 µM] |  |  |  |
| CN(C)S(=O)(=O)N1CCN(S(=O)(=O)N(C)C)CC1 | inactive | inactive | 5.89% [at 17.1 µM, percent relative to cAMP agonist control] | inactive | -14.8% [at 30.8 µM] | 1.25% [at 30.8 µM] |  |  |  |
| Cc1ccc(-n2nc3c(=O)n(CCCC(=O)NCc4ccccc4C)nc(C)c3c2C)cc1 | inactive | inactive |  | inactive |  |  | inactive | inactive | inactive |
| NS(=O)(=O)c1ccc(NC(=O)Cc2c(F)cccc2Cl)cc1 | inactive | inactive |  | inactive |  |  | inactive | inactive | inactive |
| Cc1ccc(NC(=O)CN2C(=O)N/C(=C/c3ccccc3OCc3cccc(C(=O)O)c3)C2=O)cc1 | 31.6 µM (active) | inactive | -10.8% [at 17.1 µM, percent relative to cAMP agonist control] | inactive | -1.86% [at 30.8 µM] | 5.98% [at 30.8 µM] |  |  |  |
| O=c1c2ccccc2[nH]c(=S)n1-c1cccc(S(=O)(=O)N2CCCC2)c1 | inactive | inactive |  | inactive |  |  | inactive | inactive | inactive |
